Screen size: about 330,000 compounds; about 1,300 (0.39%) were called active.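 How the source made its calls: active means percent inhibition above a cutoff equal to the mean of all tested compounds plus 3 SD (cut at about 15% in these data); inactive means the rest.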 This excerpt belongs to a sample that is enriched for actives.
Molecular target: Protein-arginine deiminase type-4 (Homo sapiens) (UniProt Q9UM07)
Experiment: protein arginine deiminase 4 enzyme blockade – biochemical, fluorescence polarization, 1536-well format, primary screen (AID 485272);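 further: 0% = PAD4 with RCA probe and DMSO and 100% = probe without PAD4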
Conditions: recombinant PAD4, RCA probe fluorescence polarization; at 6.36 µM; hits give high values

Protein-arginine deiminase type-4 (Homo sapiens), sequence (Q9UM07 whole entry, looked up): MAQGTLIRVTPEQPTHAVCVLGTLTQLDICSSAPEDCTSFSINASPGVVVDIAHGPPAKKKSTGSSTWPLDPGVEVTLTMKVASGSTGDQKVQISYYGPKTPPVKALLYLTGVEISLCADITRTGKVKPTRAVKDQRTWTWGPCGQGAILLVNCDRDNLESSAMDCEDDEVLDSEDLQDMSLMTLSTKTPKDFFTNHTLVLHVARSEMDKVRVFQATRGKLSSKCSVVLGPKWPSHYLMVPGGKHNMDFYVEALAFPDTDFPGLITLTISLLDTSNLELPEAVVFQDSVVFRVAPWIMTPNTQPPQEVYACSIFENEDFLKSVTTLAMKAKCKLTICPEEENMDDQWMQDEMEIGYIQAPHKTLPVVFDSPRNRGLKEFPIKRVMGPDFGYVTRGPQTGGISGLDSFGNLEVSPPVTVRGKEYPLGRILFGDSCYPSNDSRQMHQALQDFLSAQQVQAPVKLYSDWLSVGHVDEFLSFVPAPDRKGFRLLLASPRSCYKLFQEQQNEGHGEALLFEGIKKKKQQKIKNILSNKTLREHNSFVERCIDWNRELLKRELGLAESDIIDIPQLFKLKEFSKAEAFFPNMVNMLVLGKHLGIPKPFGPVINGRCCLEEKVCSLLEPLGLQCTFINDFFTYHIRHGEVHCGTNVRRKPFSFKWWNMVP

Row | SMILES | inhibition
1 | Cc1ccc(-n2[nH]c(C)c(/C=N/NC(=O)c3cccc([N+](=O)[O-])c3)c2=O)cc1C | -0.65% (inactive)
2 | Clc1ccc(CSc2nnc3c(n2)[nH]c2ccccc23)cc1 | -2.24% (inactive)
3 | COc1cc(C(=O)N2C(=O)c3cccc(N)c3C2=O)cc(OC)c1OC | -3.66% (inactive)
4 | Cc1cc(C(=O)CSc2nc(N)cc(=O)[nH]2)c(C)n1-c1cccc(F)c1 | 3.24% (inactive)
5 | Oc1ccc(/C=N/N(Cc2ccccc2)c2ccccc2)cc1 | 2.9% (inactive)
6 | Cn1c(=O)cc(OCC(=O)N2CCN(c3ccccc3F)CC2)c2ccccc21 | -3.43% (inactive)
7 | O=C(Nc1ccc(S(=O)(=O)N2CCCCCC2)cc1)c1c(F)cccc1F | -3.98% (inactive)
8 | CCCCNC(=O)C1(c2ccc(OC)cc2)CCOCC1 | 26.1% (active)
9 | CS(=O)(=O)N(CC(=O)N1CCN(c2ccc(F)cc2)CC1)C1CCCCC1 | -2.55% (inactive)
10 | CC(C)N(Cc1ccccc1)C(=O)COC(=O)c1ccccc1SCC(=O)N1CCCC1 | -1.69% (inactive)
11 | CCOc1ccc(N=C2NC(=O)S/C2=C\c2ccc(O)cc2)cc1 | -1.95% (inactive)
12 | CCCc1cc(=O)[nH]c(SCC(=O)Nc2ccc(S(=O)(=O)N3CCCC3)cc2)n1 | 5.78% (inactive)
13 | O=C(CN1CCCCCC1)Nc1ccc(Cl)cc1F | -5.26% (inactive)
14 | O=C(NCCc1ccc(F)cc1)c1n[nH]c2ccccc12 | -0.12% (inactive)
15 | Oc1ccc2ccccc2c1N=Nc1nccs1 | 2.91% (inactive)
16 | CCOc1ccc(S(=O)(=O)n2ccnc2)c2ccccc12 | 3.78% (inactive)
17 | Oc1ccc(N=Cc2c(O)ccc3ccccc23)cc1 | 69.9% (active)
18 | COc1cccc(NC(=O)C2C(c3ccccc3)C2(Cl)Cl)c1 (configuration not stated) | -7.27% (inactive)
19 | COc1ccccc1CNC(=O)C1CCN(c2nc3ccccc3o2)CC1 | 23% (active)
20 | CCCCNC(=O)Nc1c(C)cc(SC#N)cc1C | 39.1% (active)
21 | COc1cc(C(=O)NCc2cc3cc(Cl)ccc3n2C)cc(OC)c1OC | 0.12% (inactive)

Row | SMILES | inhibition
22 | COC(=O)c1ccc(C)c(NC(=O)Cn2c(C)csc2=O)c1 | 2.97% (inactive)
23 | Cc1nn(-c2ccccc2)c(C)c1NC(=O)CCl | 1.95% (inactive)
24 | CCOc1ccc(Br)cc1S(=O)(=O)Nc1ccc(C(=O)OC(C)C(=O)N(C)c2ccccc2)cc1 (configuration not stated) | 2.93% (inactive)
25 | CCOC(=O)c1csc(NC(=O)c2ccc(S(=O)(=O)N3CCCC3)cc2)n1 | -3.23% (inactive)
26 | CCOc1ccc(S(=O)(=O)N2CCN=C2Cc2ccccc2)cc1C | 0.37% (inactive)
27 | CCCCNC(=O)CCNC(=O)c1ccc(C(C)(C)C)cc1 | 2.29% (inactive)
28 | CCCc1c(C)nc2c(Br)cccc2c1Cl | 2.17% (inactive)
29 | Cc1nc2ccccc2nc(C)c1=NOCc1ccc(Cl)cc1Cl | -3.19% (inactive)
30 | COc1ccc(OCc2ccc(-c3nc4ccccc4c(=O)n3N)o2)cc1 | 1.08% (inactive)
31 | CC(=O)N(CN1C(=O)C2C3C=CC(C3)C2C1=O)c1cccc(Cl)c1 (configuration not stated) | -2.02% (inactive)
32 | O=C(CCNS(=O)(=O)c1ccc(Br)s1)NCc1ccccc1Cl | -0.29% (inactive)
33 | CC(=O)c1ccc(S(=O)(=O)NCc2nnnn2-c2ccccc2)cc1 | 7.61% (inactive)
34 | Cc1ccc(-c2nn(-c3ccccc3)cc2/C=C/C(=O)Nc2cccc(S(N)(=O)=O)c2)cc1 | -9.63% (inactive)
35 | N/C(=N\OC(=O)CC1CCCCC1)c1ccccc1 | -1.21% (inactive)
36 | CCOc1ccc(S(=O)(=O)N2CCC(C(=O)NCc3ccccn3)CC2)cc1Cl | -2.62% (inactive)
37 | COc1ccc(N2CC(C(=O)NCCN3C(=O)S/C(=C\c4cccnc4)C3=O)CC2=O)c(OC)c1 (configuration not stated) | 101% (active)
38 | NC(N)=N/N=C/c1ccc(OCc2ccc(Cl)cc2Cl)cc1 | -4.09% (inactive)
39 | Cc1nc(N2CCCC2C(=O)O)c2oc3ccccc3c2n1 (configuration not stated) | -1.75% (inactive)
40 | CC(C)(C)NC(=O)/C(=C/c1cccnc1)NC(=O)c1ccco1 | 0.75% (inactive)
41 | COC(=O)c1c(C)oc2ccc(N(C(=O)Oc3ccccc3)S(=O)(=O)c3ccccc3)cc12 | -4.57% (inactive)
42 | Cc1ccc(Nc2ccccc2N)cc1 | -6.09% (inactive)

Row | SMILES | inhibition
43 | CC(C)n1cnc2c(NCc3ccccc3)cc(OCC3CCN(C)CC3)cc21 | 16.8% (active)
44 | CN1CCN(S(=O)(=O)c2ccc(NC(=O)C3CCCO3)cc2)CC1 (configuration not stated) | 2.71% (inactive)
45 | COc1cccc(-c2nc(CS(=O)CC(=O)NCc3ccc(F)cc3)c(C)o2)c1 (configuration not stated) | 0.77% (inactive)
46 | CSc1ccc(/C=C2\NC(=O)NC2=O)cc1 | -0.37% (inactive)
47 | C=CCN(C(=O)Nc1ccc2oc(C)nc2c1)c1ccccc1 | 39.8% (active)
48 | COc1ccc(-c2nc(CS(=O)CC(=O)NCc3ccccn3)c(C)o2)cc1 (configuration not stated) | 30.3% (active)
49 | CCOC(=O)N1CCC(NC(=O)COc2cc(=O)n(C)c3ccccc23)CC1 | 3.7% (inactive)
50 | CC(=O)Nc1ccccc1Sc1ccc2c3c(cccc13)C(=O)N(c1ccc(C)cc1)C2=O | 1.13% (inactive)
51 | Cc1[nH]n(-c2ccc([N+](=O)[O-])cc2)c(=O)c1C=NCCN1CCN(C(=O)c2ccccc2F)CC1 | -1.51% (inactive)
52 | COc1ccc(C(=O)Nc2nc(-c3ccc(S(=O)(=O)N4CCOCC4)cc3)cs2)cc1 | 17.5% (active)
53 | Cc1cc(O)ccc1-c1cnc2ccccc2n1 | 28.5% (active)
54 | Clc1ccc(C2=CSC3=Nc4cccc5cccc(c45)N23)cc1 | 15.1% (active)
55 | COc1ccc(-c2cn3ccc(C)cc3n2)cc1 | -3.72% (inactive)
56 | COc1ccc(C(=O)Nc2ccc(C(=O)NCC3CCCO3)cc2)c(OC)c1OC (configuration not stated) | 2.07% (inactive)
57 | O=c1oc2ccc(C#CC3(O)CCCCC3)cc2cc1-n1cc(-c2ccsc2)nn1 | 2.6% (inactive)
58 | CC1(C)N=C(c2ccccn2)C(C)(C)N1O | -1.6% (inactive)
59 | O=C(Cc1ccc2c(c1)CCCC2)Nc1ccccc1Cl | 1.33% (inactive)
60 | COc1cnn(-c2ccc([N+](=O)[O-])cc2)c(=O)c1Cl | 3.88% (inactive)
61 | CCc1nnc(SCc2cccc(F)c2)nc1CC | 24.2% (active)
62 | NNC(=O)c1oc2nc(-c3ccccc3)cc(-c3ccco3)c2c1N | -6.02% (inactive)
